By AC50 is commonly meant the midpoint of the concentration-response curve, whichever way the signal moves.

Structures are written as SMILES. Records with an inconclusive call do not appear. Active and inactive are the calls of the source. Rule for the calls: active = hit-call score of the fitted dose curve at least 0.9, where 1 is the maximum; inconclusive = response in the unintended direction; inactive = score below 0.9.

This assay is described as follows: CCTE_Mundy_HCI_iCellGluta_NOG_NeuronCount: CCTE's Neurite Outgrowth Assay in iCellGluta cells for Neuron Count, Mundy Lab (AID 2284340).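 Note: cells fixed about 48 h after compound addition.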 As for the experimental part: CCTE_Mundy_HCI_iCellGluta_NOG is a multiplexed, cell-based-readout assay that uses iCell GlutaNeurons from FUJIFILM Cellular Dynamics, Inc. (FCDI), human glutamatergic enriched neurons derived from induced pluripotent stem (iPS) cells, with measurements taken at 50.33 hours after chemical dosing in a microplate: 96-well plate.CCTE_Mundy_HCI_iCellGluta_NOG_NeuronCount is one of four components of the CCTE_Mundy_HCI_iCellGluta_NOG assay. It measures cell viability related to number of neurons using High Content Imaging of fluorescently labelled markers.Data from the assay component CCTE_Mundy_HCI_iCellGluta_NOG_NeuronCount was analyzed at the endpoint CCTE_Mundy_HCI_iCellGluta_NOG_NeuronCount in the positive analysis fitting direction relative to DMSO as the negative control and baseline of activity. Using a type of viability reporter, loss-of-signal activity can be used to understand developmental effects.
Exposure starts 2 hours post-plating by adding 10 ul of the working solution to 90 ul of media in the wells for a 1/10 dilution. Forty-eight hours after chemical treatment cells are fixed by direct addition of 100 ul of warm (37C) Dulbecco's phosphate buffered saline (DPBS) fixative solution containing 8% paraformaldehyde, 8% sucrose, and 0.1% of 3 mg/ml Hoechst 33342 into each well. Primary antibodies are prepared by dilution in Immunocytochemical Staining Buffer (ISB), 10X Dulbecco's PBS, 0.1% Saponin, 5% Bovine Serum Albumin, 0.5% NaN3 (Sodium Azide) and betaIII-tubulin (rabbit anti-betaIII-tubulin, 1:800) followed by Alexa Fluor-488 secondary (1:500) to label neuronal cell bodies and neurites. A Cellomics ArrayScan VTi HCS Reader is used for automated image acquisition and analysis of neurite outgrowth.
As to `CC(=O)N[C@@H](CC(=O)O)C(=O)O`, the compound was classed as inactive.

As for `CC(C)O`, the compound was called inactive.

`BrC1CC(Br)CC(Br)CC(Br)CC(Br)CC(Br)C1` (configuration not stated): the AC50 is 4.56 µM (active).

Take `C[C@@H]1CC[C@@H](C(C)(C)O)[C@H](O)C1`: the compound was classed as inactive.

Turning to `CCc1ccccc1`, the compound was called inactive.

On to `CCCCCC(C)(CC)C(=O)NC` (configuration not stated), for which the outcome was inactive.

Consider `CC(C)c1nn(C(=O)NC(C)(C)C)c(=O)n1N`, for which the compound was called inactive.

For `C[C@@H]1CCO[C@H]2Cn3cc(C(=O)NCc4ccc(F)cc4F)c(=O)c(O)c3C(=O)N12`, the outcome was inactive.

Turning to `Cc1[nH]n(C)c(=O)c1C(=O)c1ccc(C(F)(F)F)cc1S(C)(=O)=O`, the compound was classed as inactive.

As to `CCCCCC=C(C)C(CC)CCO` (configuration not stated), the outcome was inactive.

On to `CC(CNC(=S)[S-])NC(=S)[S-].[Zn+2]` (configuration not stated), for which the AC50 is 12.7 µM (active).

Take `O=C1CC2(CCCC2)CC(=O)N1CCCCN1CCN(c2ncccn2)CC1`: the compound was classed as inactive.

Values taken from PubChem BioAssay (EPA / NIEHS).
